# D1 agonist: Allosteric Agonists of the Human D1 Dopamine Receptor: qHTS | D(1A) dopamine receptor (Homo sapiens), P21728 | HEK293 T-REx D1 cells, calcium flux, agonist mode | activation, % at 2 µM | hit rate 1% among 360,000 | AID 504660, 2011; in the data active means activation above about 30%; further: 0% is about no effect
#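 Inducible HEK293 T-REx D1 cells, force-coupled to calcium signalling, were plated at 4000 cells/well with tetracycline and held overnight at 30 C. After no-wash calcium dye loading, compound-evoked calcium rise over 180 s flagged agonists.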
# D1 antagonist: Antagonist of Human D 1 Dopamine Receptor: qHTS; AID 504652, 2011; HEK293 TREx D1 cells, calcium flux, dopamine EC80; stronger effect = lower value; D(1A) dopamine receptor (Homo sapiens), P21728; activity change, negative = inhibition, % at 10 µM; hit rate 3.2% among 360,000; in the data active means activity change below about -30%; further: on the % scale 0 is the no-effect control and ±100 the full control effect
#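 Tetracycline-induced HEK293 T-REx cells with force-coupled D1 receptor were loaded with a no-wash calcium dye. Compound was added after a 10 s baseline and read kinetically for 180 s; EC80 dopamine was then added and calcium flux followed another 180 s.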
# D3 ag: qHTS of D3 Dopamine Receptor Agonist: qHTS; D3R DiscoveRx beta-arrestin cells, luminescence, 90 min; max activation, %; hit rate 0.58% among 410,000; AID 652048, 2013; in the data active means max activation above about 30%; further: 0% is about no effect
# Target sequence (P35462 whole entry, looked up): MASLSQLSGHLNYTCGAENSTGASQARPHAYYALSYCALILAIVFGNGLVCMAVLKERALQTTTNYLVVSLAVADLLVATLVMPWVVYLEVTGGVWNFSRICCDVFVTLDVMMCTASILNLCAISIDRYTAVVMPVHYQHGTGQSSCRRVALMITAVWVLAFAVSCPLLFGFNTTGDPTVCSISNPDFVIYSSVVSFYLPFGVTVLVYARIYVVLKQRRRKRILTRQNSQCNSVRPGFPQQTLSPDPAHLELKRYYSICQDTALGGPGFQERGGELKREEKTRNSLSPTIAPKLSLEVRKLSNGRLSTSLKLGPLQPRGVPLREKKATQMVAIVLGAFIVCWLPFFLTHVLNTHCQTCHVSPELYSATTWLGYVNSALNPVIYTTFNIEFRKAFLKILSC
#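 Agonist mode: compounds and dopamine controls were applied to plated cells for 90 min at 37 degrees C after an overnight attachment at 1500 cells/well. Luminescent read-out followed 30 - 60 minutes at room temperature with DiscoveRx detection reagent.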
# D1 PAM: Potentiators of Human D1 Dopamine Receptor: qHTS. potentiation, % at 10 µM. D(1A) dopamine receptor (Homo sapiens), P21728. hit rate 0.036% among 360,000. AID 504651, 2011. HEK293 TREx D1 cells, calcium flux, dopamine EC20 potentiation; in the data active means potentiation above about 30%; further: 0% is about no effect
# D3 antag: qHTS of D3 Dopamine Receptor Antagonist: qHTS. max response, negative = inhibition, %. AID 652054, 2013. D3R cells, DiscoveRx beta-arrestin luminescence, antagonist mode; stronger effect = lower value. D(3) dopamine receptor (Homo sapiens), P35462. hit rate 2.5% among 360,000; in the data active means max response below about -50%; inconclusive means no clear call, values can overlap the other calls; further: on the % scale 0 is the no-effect control and ±100 the full control effect
#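 Cells expressing the human receptor were seeded at 1500 cells/well, incubated overnight at 37 degrees C in 5% CO2, then exposed to library compounds with dopamine controls for 90 minutes at 37 degrees C before luminescent detection.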
# Numbers without * were called inactive; ? = inconclusive; / = not tested or not shown; ! = a repeat was not active. A selection: hits, their analogues and other compounds. The true share with any hit is near 6%.
SMILES,D1 agonist,D1 antagonist,D3 ag,D1 PAM,D3 antag
Cc1ccc(NC(=O)c2oc3ccccc3c2NC(=O)c2ccc(F)c(F)c2)cc1,4,12,2,-1,/
CC(C)(C)c1ccc(OCCC(=O)OCC(=O)NC2CCCCC2)cc1,4,-44*,5,-2,3
CCc1nc2ccc(C(=O)NCCc3ccc(OC)cc3OC)cc2nc1CC,5,18,-9,0,/
COc1cc(C(=O)NNC(=O)C2CSC3(C)CCC(=O)N23)cc(OC)c1OC (stereo not drawn),3,-40*,4,-3,-4
COc1ccc(-c2nc(S(=O)(=O)c3ccccc3)c(NCCCN3CCOCC3)o2)cc1,/,/,-5,/,-57*
C#CCn1c(COc2ccccc2C)nc2ccccc21,0,-2,2,-4,/
COc1ccc(NC(=S)N2CCCN(Cc3cccc(Cl)c3)C2)cc1,7,6,-13,23,-80*
Cc1cc2occ(CC(=O)N(CCC(C)C)c3c(N)n(Cc4ccccc4)c(=O)[nH]c3=O)c2cc1C,0,2,-1,10,0
O=C(NCCCN1CCN(CCCNC(=O)c2cccc(Cl)c2)CC1)c1cccc(Cl)c1,3,-8,-7,-4,9
O=C(NCc1ccccc1)c1cc(C2CCCN(S(=O)(=O)c3cccs3)C2)on1 (stereo not drawn),/,/,-21,/,-68*
CCOC(=O)c1[nH]ncc1CN1CCCC(C(=O)c2cc(Cl)ccc2OC)C1 (stereo not drawn),17,7,-1,-5,-102*
CSc1cccc(NC(=S)N(CCC(C)C)C(C)c2ccncc2)c1 (stereo not drawn),6,-34*,-18,-5,?
O=C(CCC1N=C2c3ccccc3N=C(SCC(=O)Nc3ccccc3F)N2C1=O)NCc1cccs1 (stereo not drawn),1,-38*,6,-1,/
O=C(Cn1ncc(Cl)c(Cl)c1=O)Nc1ccc2c(c1)OCO2,0,-50*,-16,-9,?
Cc1ccc(N2C(=O)c3ccccc3C2=O)cc1,-1,-23,1,-11,?
CC12CCC(=O)N1C(C(=O)NNC(=O)c1ccccc1Cl)CS2 (stereo not drawn),1,-52*,-3,-6,-10
CC1(C)N=C(N)N=C(N)N1c1ccc(Cl)cc1,/,/,0,/,/
CC1c2cc3c(cc2CCN1C(=O)c1ccc(Br)cc1)OCCCO3 (stereo not drawn),1,-47*,1,-9,-10
CC1CCc2[nH]nc(C(=O)O)c2C1 (stereo not drawn),1,-47*,1,-9,13
COc1ccccc1CNC(=O)c1cccc(S(=O)(=O)N2CCN(c3ccc(F)cc3)CC2)c1,2,15,5,8,2
Cc1ccnc(NC(=O)COC(=O)C23CC4CC(CC(C4)C2)C3)n1,5,-13,1,-3,2
CCc1nc2nc(C)c(NS(=O)(=O)c3ccc(Cl)s3)c(=O)n2[nH]1,-1,-1,4,1,9
COc1ccc2c3c(c(=O)oc2c1)C1O[C@](c2ccsc2)(Cc2cc(C#N)ccc21)O3,2,-10,/,1,/
COc1ccc(C(=O)NCC(c2cccnc2)N2CCc3ccccc3C2)cc1 (stereo not drawn),0,-13,-6,-2,/
O=S(=O)(c1ccc(F)cc1)N1CCN(C(=S)NCCc2ccccc2)CC1,15,-4,-3,-8,-18
SMILES,D1 agonist,D1 antagonist,D3 ag,D1 PAM,D3 antag
Cc1ccc(CNc2nc(N)c([N+](=O)[O-])c(NCc3ccccc3)n2)cc1,5,1,-6,-5,12
CCOC(=O)C1CCN(S(=O)(=O)c2ccc(NC(=O)c3ccco3)cc2)CC1,2,-33*,10,-6,4
Cc1cc(C)n(-c2ccc(C(=O)Nc3ccc(S(=O)(=O)NCc4ccco4)cc3)cc2)n1,9,-41*,5,-6,?
COc1nccnc1NS(=O)(=O)c1ccc(NC(=S)NC(=O)/C=C/c2ccc(F)cc2)cc1,-2,-38*,-6,-16,-29
CCc1ccc(OCC(=O)Nc2ccc(S(=O)(=O)N3CCOCC3)cc2)cc1,44*,-1,2,-1,16
COCCNC(=O)c1c(C)oc2nc(C)nc(N3CCOCC3)c12,2,-6,3,-1,/
CC1(C)CC(=O)C(=Cc2cn(-c3ccccc3)nc2-c2ccc(Cl)cc2)C(=O)C1,60*,-7,-2,-5,-29
CCN1c2ccccc2-c2nc3ccccc3n2C1c1ccco1 (stereo not drawn),0,2,1,-3,-50*
CCCNC(=S)NC1CC2CCC(C1)N2Cc1ccccc1 (stereo not drawn),2,10,-25,-4,-147*
O=c1cc(N2CCCCC2)c(-c2ccccc2)nn1Cc1c(Cl)cccc1Cl,0,-5,-4,2,-69*
CN1CCCN(c2cc(-c3ccc4ccccc4c3)nc3ccnn23)CC1,/,/,-12,/,-67*
COc1ccc(OC)c(-c2csc(NC(=O)Cc3ccccc3OC)n2)c1,4,-11,-23,/,-63*
C=CCN1C(=O)C2(NNc3ccccc3O2)c2ccccc21 (stereo not drawn),45*,-22,-8,-1,-25
Nc1nonc1-n1nnc(C(=O)N/N=C/C=C/c2ccccc2)c1CSC1=NCCS1,3,3,5,-3,-50*
CC(=O)N1N=C(c2ccc(C)cc2)OC1c1cccnc1 (stereo not drawn),1,-32*,-9,-2,-14
CCOc1ccc(-c2nonc2NC(=O)c2oc3cc(Br)ccc3c2C)cc1,6,6,-22,-1,/
c1ccc(-c2cnc(SCCN3CCOCC3)n2CC2CCCO2)cc1 (stereo not drawn),2,-15,-2,-2,-57*
O=C(N/N=C/c1ccsc1)c1c[nH]c2ccccc12,3,-46*,-10,-2,-22
COc1ccc(NC(=O)CSc2nnc(-c3ccc(OC)cc3)s2)cc1,1,12,9,-3,/
Cc1nc(N2CCCC2)ncc1C(=O)NCc1ccc(Cl)cc1,0,14,12,0,/
CCCCNc1nc(Oc2ccc(OCC(N)=O)nn2)nc(N2CCOCC2)n1,1,-5,6,1,/
Cc1cc2cc(CCNS(=O)(=O)c3ccc(Br)cc3)c(=O)[nH]c2cc1C,0,19,6,0,/
CCOC(=O)c1ccc(NC(=O)CSc2nc(C)c(Cc3ccccc3)c(=O)[nH]2)cc1,8,-30*,2,0,/
Cn1c(=O)c2c(ncn2CC(=O)OCC(=O)c2ccc(Br)cc2)n(C)c1=O,/,/,-9,/,-11
CCN1CCC(C(=O)NC(c2ccc(F)cc2)c2ncccc2C)CC1 (stereo not drawn),/,/,-15,/,?

# Screening results as filed in PubChem BioAssay.
